Screening results as filed in PubChem.
Most compounds without a hit are left out; they make up all but 5.4% or so of the library.
Lassa entry inh: qHTS for Inhibitors of binding or entry into cells for Lassa Virus; Lassa virus pseudotype entry inhibition, cell reporter; 1.2% of 300,000 active; Potency, µM (highest dose often 37.9 µM), for inactives: at the top dose activity change, negative = inhibition, hits mostly inhibitors; calls by dose curve; tested in HEK293 cells; note: nearly all actives have a fitted effect of over 50% in size
Vaccinia mCherry: qHTS for Stage-Specific Inhibitors of Vaccinia Orthopoxvirus: mCherry Reporter Primary qHTS; Vaccinia virus mCherry reporter infection, fluorescence; Potency, µM (series often up to 36.5 µM), inactives show top-dose activity change, negative = inhibition, usual class: inhibitors; 0.63% of 310,000 active; calls by dose curve; tested in A549 cells; note: nearly all actives have a fitted effect of over 35% in size
MARV entry inh: qHTS for inhibitors of binding or entry into cells for Marburg Virus; Marburg virus pseudotyped entry inhibition, cell reporter; Potency, µM (highest dose often 37.8 µM), without a hit: at the top dose activity change, negative = inhibition, usual class: inhibitors; 1.8% of 300,000 active; calls by dose curve; tested in HEK293 cells
FMDV antiviral: High Throughput Screening for Foot and Mouth Disease Virus Antivirals. FMDV antiviral cell-based qHTS. 1.2% of 410,000 active. Potency, µM (titrated, usually from 57.9 µM), inactives show at the top dose activity change, negative = inhibition, actives largely listed as inhibitors; calls by dose curve; tested in HEK293T cells; note: read-out not given here; nearly all actives have a fitted effect of over 45% in size
Vaccinia Venus: qHTS for Stage-Specific Inhibitors of Vaccinia Orthopoxvirus: Venus Reporter Primary qHTS; Vaccinia virus Venus reporter expression, fluorescence; Potency, µM (titrated, usually from 36.5 µM), for the others: at the top dose activity change, negative = inhibition, hits mostly inhibitors; 0.46% of 330,000 active; AID 720580, 2013; calls by dose curve; tested in A549 cells; note: nearly all actives have a fitted effect of over 30% in size
Sm TGR inh: qHTS Assay for the Inhibitors of Schistosoma Mansoni Peroxiredoxins; purified TGR, DTNB reduction, TNB absorbance 405 nm; 3% of 360,000 active; Potency, µM (highest dose often 114 µM), without a hit: top-dose activity change, negative = inhibition, actives largely listed as inhibitors; AID 485364, 2010; Schistosoma mansoni thioredoxin glutathione reductase (TGR), Q962Y6; active = well fitted inhibition curve with a large enough effect; inconclusive = small, poorly fitted or top-dose-only effect; inactive = no such curve, though single readings can be large or run the other way; note: nearly all actives have a fitted effect of over 60% in size
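TGR 20 nM + NADPH 100 uM (dispensed conc.), cpd preinc 15 min RT; start with NADPH (500 uM addition) then DTNB (15 mM addition). Kinetic TNB absorbance, 405 nm filter. Four-parameter Hill fit across titration.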
Active calls of the source: *; i = inactive; ? = inconclusive; · = no result shown; [ ] = another dose, or the depositor's remark. % is set by controls: 0 for no effect and ±100 for the full control effect; potency is the fitted concentration of half-maximal effect.

SMILES | Lassa entry inh | Vaccinia mCherry | MARV entry inh | FMDV antiviral | Vaccinia Venus | Sm TGR inh
Cc1cc(C)cc(C(=O)NCCn2cc(C(=O)N3CCSCC3)nn2)c1 | · | -17% | · | -2% | -19% | ·
O=C(Cn1c(=O)n(Cc2ccco2)c(=O)c2ccc(C(=O)NC3CCCC3)cc21)Nc1ccc(F)cc1 | 3%[46.1 µM] | 19% | -20%[46.1 µM] | 11% | 6% | -11%
CCOC(=O)c1cnc2c(OC)cccc2c1Nc1cccc(O)c1 | -22%[46.1 µM] | -14% | -9%[46.1 µM] | 25µM* | -18% | -12%
CCCCCn1c(=O)[nH]c2cc(C(=O)N3CCN(c4cccc(OC)c4)CC3)ccc2c1=O | ? | -19% | ? | ? | -6% | -11%
COc1ccc(CN2CC[C@H]3C=CC[C@@H](C(=O)Nc4ccccc4)[C@H]3C2=O)cc1OC | · | -25% | · | · | -14% | ·
CCc1ccc2oc(-c3ccc(C)c(NC(=O)COc4ccccc4Cl)c3)nc2c1 | · | -11% | · | · | -11% | ·
COc1cc(/C=C2/C(=O)N(c3ccc(C)c(C)c3)N=C2C)cc([N+](=O)[O-])c1O | · | · | · | -5% | · | -2%
Cc1ccc(CN2C(=O)C(=O)c3cc(Br)cc(C)c32)cc1 | ? | -6% | ? | ? | 3% | -20%
O=C(NCCCN1CCOCC1)/C(=C/c1ccc(-c2cccc([N+](=O)[O-])c2)o1)NC(=O)c1ccccc1 | · | -2% | · | -26% | -11% | ·
CC(C)C/C(=N/O)c1cn(C)c2ccccc12 | 1.1µM* | -17% | ? | 8% | -14% | -10%
CCCCOc1cccc(C(=O)NC(=S)Nc2cccnc2)c1 | ? | ? | ? | -4% | -1% | -17%
COc1ccc(OCC(=O)N2CCN(c3nnc(-c4ccc(C)cc4)c4ccccc34)CC2)cc1 | ? | ? | ? | 28µM* | ? | 15%
CN(C)C(=O)CSc1nnc(-c2ccncc2)n1Cc1ccco1 | · | i | · | 2% | -4% | 56%
CC1CN(S(=O)(=O)c2cccc(C(=O)Nc3ccc4c(c3)CCC4)c2)CC(C)O1 (stereo unspecified) | ? | ? | 11µM* | 11% | -24% | -5%
O=C(CCC1COc2ccccc2O1)NCc1ccco1 (stereo unspecified) | 8% | · | 5% | -29% | -8% | 40µM*
CCN(CC)c1ccc(/C=N/Nc2nc3ccccc3[nH]2)c(O)c1 | 6.3µM* | · | 4µM* | -26% | ? | -2%
CN(Cc1cnc2nc(N)nc(N)c2n1)c1ccc(C(=O)N[C@H](CCC(=O)O)C(=O)O)cc1 | · | · | 0.04µM* | · | · | ·
CCn1c(C)nc2cc(-c3nc4n(n3)Cc3ccccc3-4)ccc21 | ? | · | ? | 0.79µM* | ? | 0%
CCCn1c(=O)c2sccc2n2c(CCCC(=O)Nc3cccc(CC)c3)nnc12 | -2%[46.1 µM] | -8% | · | -19% | -7% | -1%
CN(Cc1cnn(C)c1)C(=O)CC1C(=O)NCCN1Cc1cccc(Oc2ccccc2)c1 (stereo unspecified) | -8% | -8% | 7%[46.1 µM] | 11% | -15% | 40µM*
CCOc1ccccc1C(=O)Nc1ccc(C(=O)c2ccccc2)cc1 | · | · | · | 15% | · | 4.5µM*
O=C1c2[nH]nc(-c3ccccc3O)c2C(c2ccccc2)N1Cc1ccco1 (stereo unspecified) | 1.5µM* | -24% | ? | -23% | ? | -22%
CCCCCn1c2c(c(=N)c3ccccc31)CCC2 | ? | i[7.34 µM] | ? | 0% | 3%[7.34 µM] | 0%
CCc1ncn(CCc2ccccc2OC)c1C(C)C | · | 7% | · | -16% | 9% | ·
COc1ccc(CCNc2ncnc3[nH]ncc23)cc1OC | -26% | -23% | ? | 18µM* | -16% | 5%
SMILES | Lassa entry inh | Vaccinia mCherry | MARV entry inh | FMDV antiviral | Vaccinia Venus | Sm TGR inh
C=CC(=O)N1c2ccccc2Sc2ccc(NC(=O)OCC)cc21 | ? | · | ? | 13µM* | ? | ·
O=[N+]([O-])c1ccc(/C([O-])=C(/C(=S)NCc2ccco2)[n+]2ccccc2)cc1 | -11%[46.1 µM] | -9% | 17%[46.1 µM] | 18% | -13% | 22µM*
CCOC(=O)N1CCN(c2cc(C)c(C(C)=O)cc2F)CC1 | 28% | -7% | -16% | -6% | -1% | 18%[11.4 µM]
Cc1nn(-c2ccccc2)c(N)c1Sc1ccc([N+](=O)[O-])cc1 | 3% | i | -12% | 32µM* | -8% | -10%
O=S1(=O)CC(N2CCN(CC3CC3)CC2)CN1Cc1ccccc1 (stereo unspecified) | · | 5% | · | -16% | 2% | ·
COc1cccc(Nc2nccc(-c3cnn4ncccc34)n2)c1 | 0.56µM* | · | · | · | · | ·
CCOc1ccccc1NC(=O)CSc1ccc(-c2ccco2)nn1 | -9% | -24% | -28% | -23% | -16% | 18µM*
CCc1ccc(NC(=O)C2(c3cccs3)CCOCC2)cc1 | 3%[46.1 µM] | -13% | · | -16% | 1% | -3%
O=C1NC(=O)N(c2ccc3c(c2)OCO3)C(=O)/C1=C\c1ccc(-c2ccccc2C(=O)O)o1 | 2% | -2% | 16%[46.1 µM] | 0% | 9% | ?
COc1ccc(-c2csc3ncn(Cc4ccccc4)c(=O)c23)cc1 | · | · | · | -11% | · | 20%
CCOC(=O)c1c(N)sc2c1CCN(Cc1ccccc1)C2 | · | -8% | · | · | -20% | ·
COCCn1c(=S)[nH]c2cc(C(=O)N3CCc4ccccc43)ccc2c1=O | ? | · | ? | 7.9µM* | · | -12%
CC(=O)C1CCC2(O)C3CCC4=CC(=O)CCC4(C)C3CCC12C (stereo unspecified) | -2%[46.1 µM] | 0% | 18% | -20% | -6% | ·
CCn1c(=O)c2cc(C(=O)NCCCN3CCN(c4ccc(F)cc4)CC3)sc2c2ccccc21 | 7%[46.1 µM] | -21% | ? | ? | -20% | -5%
O=C1NC(=O)N(Cc2ccccc2)C1=O | -5%[46.1 µM] | -1% | 2%[46.1 µM] | -9% | -3% | 31%
CCOc1ccc(C(c2c(O)cc(C)n(Cc3ccco3)c2=O)N2CCN(c3ccccc3)CC2)cc1 (stereo unspecified) | -1%[46.1 µM] | -8% | · | ? | -8% | 3.5µM*
CC(=O)[C@@H]1[C@@H](C(=O)c2ccc(F)cc2)[C@]2(C(=O)Nc3ccccc32)[C@H]2C=Cc3cc(F)ccc3N12 | ? | -8% | -21%[46.1 µM] | -12% | -4% | 50µM*
